The structures appear in SMILES notation. The campaign covered roughly 320,000 compounds. About 8,000 (2.5%) were called active. This is one part of a sample in which actives are shown more often than they occur. No stated cut-off is given here; in the data, active means activation above about 47%; inactive means the rest.

The record followed here is PubChem BioAssay AID2796 (The Scripps Research Institute Molecular Screening Center, 2010).

The target of this assay is Aryl hydrocarbon receptor (Homo sapiens) (UniProt P35869). Kind of assay: AHR activators, primary screen, cell-based, luminescence, luciferase reporter, human (AID 2796).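 Further: 0% = vehicle wells and 100% = reference agonist.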 As to conditions: AHR-responsive luciferase reporter cells, at 5 µM, active compounds read high.
Aryl hydrocarbon receptor (Homo sapiens), sequence (P35869 whole entry, looked up): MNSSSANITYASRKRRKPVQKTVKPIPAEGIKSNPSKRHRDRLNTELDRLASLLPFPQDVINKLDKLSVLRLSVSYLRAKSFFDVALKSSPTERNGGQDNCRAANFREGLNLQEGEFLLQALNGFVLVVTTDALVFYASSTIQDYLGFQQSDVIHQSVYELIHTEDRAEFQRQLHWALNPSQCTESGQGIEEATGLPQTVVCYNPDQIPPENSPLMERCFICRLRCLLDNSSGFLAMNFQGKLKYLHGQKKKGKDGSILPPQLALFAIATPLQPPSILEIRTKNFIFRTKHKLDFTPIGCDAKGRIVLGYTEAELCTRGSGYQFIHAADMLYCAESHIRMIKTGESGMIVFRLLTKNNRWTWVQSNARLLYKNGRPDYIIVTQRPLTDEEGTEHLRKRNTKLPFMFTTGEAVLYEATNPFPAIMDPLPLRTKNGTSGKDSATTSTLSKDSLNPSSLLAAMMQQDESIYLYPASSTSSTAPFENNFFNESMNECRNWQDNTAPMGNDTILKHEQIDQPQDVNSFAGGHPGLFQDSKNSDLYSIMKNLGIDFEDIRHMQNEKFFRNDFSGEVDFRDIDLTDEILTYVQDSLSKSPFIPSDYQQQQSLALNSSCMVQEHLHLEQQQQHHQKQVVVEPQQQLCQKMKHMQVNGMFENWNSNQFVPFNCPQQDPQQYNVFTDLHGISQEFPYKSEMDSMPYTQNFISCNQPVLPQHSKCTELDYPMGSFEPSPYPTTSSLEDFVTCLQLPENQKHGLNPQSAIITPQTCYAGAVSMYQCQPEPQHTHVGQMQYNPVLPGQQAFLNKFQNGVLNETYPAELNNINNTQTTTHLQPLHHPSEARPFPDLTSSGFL
As to `O=C(O)c1ccccc1-c1ccccc1C(=O)NCCc1ccccc1`, the activation was -1.22% (inactive).
To `COc1ccc2c(c1)CC[C@@H]1[C@@H]2CC[C@]2(C)C(=O)CC[C@@H]12` belongs -1.47% (inactive).
Under `CCOc1ccc(Nc2oc(Cc3ccccc3)nc2C#N)cc1` stands 58.1% (active).
Under `CCc1ccc(NC(=O)c2ccc(Cn3cc([N+](=O)[O-])cn3)cc2)cc1` stands 3.58% (inactive).
As for `CCCOc1ccc(Cl)cc1Nc1nc(NCCO)nc(N2CCCC2)n1`, the activation was 12.8% (inactive).
Turning to `CCNC(=S)N1CCN(S(=O)(=O)c2ccc(Cl)s2)CC1`, the activation is -1.16% (inactive).
Under `COc1ccccc1/C=C/C(=O)NC(=S)N1CCOCC1` stands 43% (inactive); under `CC1CCCCN1C(=O)CCS(=O)(=O)Cc1ccccc1` (stereo not drawn), -0.28% (inactive).
To `COc1ccccc1/C=C/C1=NC(=C\N(C)C)/C(=O)O1` belongs 57.2% (active).
Under `COc1ccc(C(CNC(=O)c2cccc(S(=O)(=O)Nc3ccccc3Cl)c2)N2CCOCC2)cc1` (stereo not drawn) stands 8.55% (inactive).
On to `O=C(Cn1cncn1)N/N=C/c1c2ccccc2cc2ccccc12`, for which the activation is 84.8% (active).
Consider `Cc1sc(NC(=O)c2ccc3ncsc3c2)c(C(N)=O)c1C`, for which the activation is 5.88% (inactive).
With `O=C(Cc1cccs1)Nc1ccc([N+](=O)[O-])cc1`, the activation is 0.97% (inactive).
Regarding `O=C(Nc1cc(C(F)(F)F)ccc1Cl)c1cc(C2CC2)on1`, the activation was 20.4% (inactive).
Under `CCOC(=O)Cc1ncccc1C(=O)Nc1ccc(OC)cc1` stands 2.4% (inactive); under `O=C(CN(c1ccc2c(c1)OCCO2)S(=O)(=O)c1ccccc1)Nc1ccc2c(c1)OCO2`, 79.1% (active); under `COC(=O)c1sccc1NC(=S)Nc1ccc(C)cc1`, 1.83% (inactive).
To `Nc1nc(C23CC4CC(CC(C4)C2)C3)cs1` belongs -0.51% (inactive); to `CCSc1ccccc1C(=O)NCc1ccc(OC)cc1`, -0.68% (inactive); to `O=c1[nH]c(-c2cccs2)nc2ccccc12`, 71.2% (active).
To `Cc1ccsc1C(=O)OCC(=O)Nc1cccc(F)c1` belongs -0.75% (inactive); to `COc1ccc(Cc2nnc(NC(=O)c3cc(OC)c(OC)c(OC)c3)s2)cc1OC`, 0.25% (inactive); to `S=c1[nH]nc(COc2ccccc2)n1-c1ccccc1`, -2.15% (inactive).
On to `CSc1ncccc1C(=O)Nc1nc2ccc(F)cc2s1`, for which the activation was 79.2% (active).
In the case of `CCCOc1ccc(Cn2ccnc2)cc1[N+](=O)[O-]`, the activation is 59.2% (active).
To `CC(OC(=O)c1c(F)cccc1F)C(=O)NCCC1=CCCCC1` (stereo not drawn) belongs 1.47% (inactive); to `CC(C)[C@H](NC(=O)N1CC(=O)Nc2ccccc21)C(=O)N[C@@H](Cc1c[nH]c2ccccc12)C(=O)O`, 10.6% (inactive).
For the compound `C/C(=N/NC(=S)Nc1ccccc1)c1ccc2c(c1)OCO2`, the activation is 111% (active).
Turning to `CCOC(=O)N1CCN(C(=O)c2ccccc2SCC(=O)NCC2CCCCC2)CC1`, the activation was 1.83% (inactive).
Under `CCN(CC)C(=O)COc1coc(CN2CCN(Cc3ccccc3)CC2)cc1=O` stands -1.36% (inactive); under `COCCNC(=S)N/N=C/c1c(C)[nH]c2ccccc12`, 47.6% (active); under `CC(C)OC(=O)CN1CCN(c2ccc(Cl)cc2)CC1`, 1.24% (inactive).
As to `COc1ccccc1NC(=O)C(C)OC(=O)c1ccc(-n2cnnn2)cc1` (stereo not drawn), the activation is -0.41% (inactive).
With `O=C(CCl)Nc1cccc(CP(=O)(c2ccccc2)c2ccccc2)c1`, the activation is -0.56% (inactive).
To `OCc1ccc(-c2ccccc2)c(-c2ccccc2)c1` belongs -2.37% (inactive); to `COc1cccc(NC(=O)[C@H](Cc2c[nH]c3ccccc23)NC(=O)[C@@H]2Cc3ccccc3CN2)c1`, 8.95% (inactive); to `Cc1ccc(C(=O)NC(=S)NCc2cccnc2)cc1`, 70.4% (active).
Under `O=C(Nc1ccc(Cl)cc1)N1CCc2[nH]c3ccccc3c2C1` stands 25.4% (inactive); under `Cc1cc(=O)oc2ccc(OCC(=O)O)cc12`, -5.16% (inactive).
To `Cc1cccc(N(C)C(=O)c2cc3c(=O)[nH]c4ccc(C)cc4c3s2)c1` belongs 39% (inactive); to `NC(=O)Nc1ccccc1C(=O)NCCc1ccccc1`, 109% (active); to `CCN(CC(=O)Nc1ccccc1C(F)(F)F)C(=O)C1CCN(C(=O)Nc2ccccc2)CC1`, 0.13% (inactive).
As to `Cc1ccc2[nH]c(=O)c(CN(CCCN(C)C)C(=O)Nc3cccc(Cl)c3)cc2c1`, the activation is 0.48% (inactive).
Under `CN(CC(=O)Nc1ccc(Cl)cc1)C(=O)c1ccc(COc2ccccc2)cc1` stands 0.65% (inactive); under `Cc1cc2c(cc1S(=O)(=O)NCc1ccc(Cl)cc1)OCC(=O)N2`, 1% (inactive); under `COc1ccc(Cl)cc1C(=O)Nc1ccc(N(C)C(C)=O)cc1`, 81.3% (active).
To `CCOc1cc(-c2cc(-c3ccc(OC)cc3)nc(N)c2C#N)ccc1O` belongs 0.62% (inactive); to `CC(=O)Nc1ccc(NC(=O)CCCNC(=O)c2ccc(Cl)cc2)cc1`, 1.47% (inactive).
With `O=C(CCC(=O)c1cccs1)Nc1nc2ccccc2s1`, the activation was 38% (inactive).
`CCc1nc(Nc2ccc3nccnc3c2)c2oc3ccccc3c2n1`: the activation is 85.3% (active).
For `CCCCNC(=O)C1CCCN(S(=O)(=O)c2ccc(S(=O)(=O)NCC(C)C)cc2)C1` (stereo not drawn), the activation was -3.28% (inactive).
For the compound `C=CCn1c(C)cc(C2=NNC(=NCC)SC2)c1C`, the activation was -11% (inactive).
To `COc1cccc(-n2cc(C(=O)O)c3ccccc3c2=O)c1` belongs -1.78% (inactive); to `Cc1ccc(S(=O)(=O)CCC(=O)OCC(=O)NCCc2ccc(S(N)(=O)=O)cc2)cc1`, -0.33% (inactive).
To `O=C(Nc1nc2ccccc2s1)c1ccc2c(c1)OCO2` belongs 6.38% (inactive); to `C=CCNC(=S)N1CCc2[nH]c3ccccc3c2C1`, 73.6% (active).
As to `O=C(Nc1cccc(S(=O)(=O)N2CCCCC2)c1)c1ccc2c(c1)OCO2`, the activation was 56% (active).
Under `Cc1nc(SCC(=O)N2CCc3ccccc3C2)c2c(C)c(C)sc2n1` stands 3.83% (inactive); under `O=c1[nH]c(N2CCOCC2)nc2ccccc12`, 2.44% (inactive).
For the compound `CCOC(=O)C1CCN(c2ncnc3c2oc2ccc(Br)cc23)CC1`, the activation is 66.9% (active).
Under `COc1ccccc1C(=O)NCCC(=O)NN1C(=O)NC2(CCCCC2)C1=O` stands -0.92% (inactive).
For the compound `Cc1ccc(N2C(=O)N3[C@@H]4c5ccccc5OC[C@@H]4[C@@H](c4ccccc4)[C@@]3(C)C2=O)cc1`, the activation is 0.11% (inactive).
To `O=C(CN1C(=O)NC2(CCCCCCC2)C1=O)NCc1ccc(F)cc1` belongs 2.09% (inactive).
Regarding `CC(OC(=O)c1cc2ccccc2[nH]1)C(=O)N(C)c1ccccc1` (stereo not drawn), the activation is 28.8% (inactive).
To `O=C(CCn1c(=S)[nH]c2cc3c(cc2c1=O)OCO3)NCc1ccc(Cl)cc1` belongs -0.55% (inactive).
Under `CCSc1nc2c(c(=O)[nH]1)C(c1cccnc1)C(C(=O)OC(C)C)=C(C)N2` (stereo not drawn) stands 0.13% (inactive); under `O=C(Nc1nnc(Cc2ccc(Cl)cc2)s1)c1cccnc1`, 3.47% (inactive).
To `Cc1cc(=O)n2[nH]c(-c3cccc(Cl)c3)cc2n1` belongs 50.5% (active); to `COc1ccc(CCNS(=O)(=O)c2ccc(Cl)s2)cc1OC`, 1.04% (inactive).
For `CC[n+]1cc(C)ccc1/C=C/c1ccc(N(C)C)cc1`, the activation is -0.11% (inactive).
To `CC1Cc2ccccc2N1C(=O)CSc1nnc(C2CC2)n1C` (stereo not drawn) belongs 93% (active); to `CC(C)CNC(=S)NNC(=O)c1nn(C)cc1Cl`, -3.07% (inactive); to `O=C(NCc1ccc2c(c1)OCO2)c1c(-c2ccsc2)sc2ccccc12`, 44.7% (inactive).
Under `CCn1c2ccccc2c2cc(CC(N)=O)ccc21` stands 1.45% (inactive); under `CCN(CC)S(=O)(=O)c1ccc(Cl)c(C(=O)NC(C)C(c2cccs2)N2CCCC2)c1` (stereo not drawn), 1.85% (inactive); under `Cc1nc(-c2ccccc2)cn2c1nc1ccccc12`, 77% (active).
Under `COc1ccc(-c2cc(C(=O)Nc3ccccc3O)c3ccccc3n2)cc1` stands -7.68% (inactive); under `Cc1ccc2c(CC(=O)NCc3cccs3)coc2c1`, 8.24% (inactive).
Take `CC(C)CNC(=O)C(=O)NCc1ccccc1`: the activation is -0.83% (inactive).
Under `COc1ccc2ccccc2c1CNCc1ccccn1` stands 18.4% (inactive); under `COc1cc(NC(=O)COC(=O)CSc2ccc3ccccc3c2)c(C)cc1[N+](=O)[O-]`, 60% (active).
To `Cc1c(/C=N\NC(=O)c2cc3ccccc3o2)c2ccccc2n1C` belongs 26.2% (inactive).
Under `COc1ccc(NC(=O)C(CC(C)C)NC(=O)C2CCC(C)CC2)cc1` (stereo not drawn) stands 1.21% (inactive); under `COc1ccc(C(=O)NC(=S)Nc2ccccc2N2CCN(S(C)(=O)=O)CC2)cc1OC`, 0.97% (inactive).
For `COc1ccccc1N=Cc1c(O)c2ccccc2oc1=O`, the activation is 4.13% (inactive).
To `O=C(NC(=S)Nc1ccc(Br)cc1F)C1CCCCC1` belongs -1.21% (inactive); to `C#CCCOC(=O)N1C2=NC(C(=O)OC)=C(C(=O)OC)[C@@H]3N(C)c4ccc(OC)cc4[C@]23C[C@H]1C(=O)OC`, -1.46% (inactive).
On to `Cc1cccc(NC(=O)c2cc(N3C(=O)CCC3=O)ccc2Cl)n1`, for which the activation was -0.56% (inactive).
To `C=CCN(C(=O)c1cc(C)cc(C)c1)C1(C(=O)Nc2ccccc2)CCN(C(C)C)CC1` belongs 5.4% (inactive).
Under `COc1c(O)cc2oc(-c3ccc(O)c(O)c3)cc(=O)c2c1O` stands -2.83% (inactive); under `CC(=O)c1cc2c(cc1N)OCO2`, 6.34% (inactive); under `O=c1c2cc(-c3ccccc3)sc2nc2n1N=C(c1cccs1)CS2`, 58.8% (active).
To `O=C(Oc1c(-c2ccco2)oc2ccccc2c1=O)c1cccnc1` belongs 2.09% (inactive); to `COc1ccc([N+](=O)[O-])cc1NC(=O)CC1SC(=Nc2cccc(C)c2C)N(/N=C(\C)c2ccc(C)cc2)C1=O` (stereo not drawn), 2.69% (inactive); to `Cn1c(C(=O)NCCCN2CCN(c3cccc(Cl)c3)CC2)cc2c(=O)n(C)c3ccccc3c21`, 7.28% (inactive).
Take `CC(C)n1ncc2c(C(=O)Nc3ccc(CC#N)cc3)cc(C3CC3)nc21`: the activation is 89.9% (active).
To `O=C1OC[C@@H]2CCCN2C(=O)[C@H](CC(=O)N(CCO)Cc2ccccc2)C/C=C\CC[C@@H]1Cc1ccc(F)cc1` belongs -2.45% (inactive).
To `Cc1ccc(Nc2nc(N3CCOCC3)nc(N3CCOCC3)n2)cc1Cl` belongs 12.7% (inactive).
